Measurements: PubChem BioAssay

assay: modulators of S6 phosphorylation in cells, primary screen, cell-based, A549, cytoblot, luminescence, serum-stimulated (AID 1158); settings: A549 phospho-S6 cytoblot, 5 h, higher = more signal;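 also: serum-stimulated A549 lung adenocarcinoma cells; signal is phosphorylated S6 detected by cytoblot immunostaining with HRP secondary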

Row | Structure (SMILES) | z-score
1 | COc1cc(Cc2cc3c(c(-c4ccccc4)n2)[Si](C(C)C)(C(C)C)OC3)cc(OC)c1OC | 0.159
2 | COCCOC(=O)N1C(=O)[C@@]2(c3cc(C#CCC(C(=O)OC)C(=O)OC)ccc31)[C@H](C(N)=O)[C@H]1C(=O)O[C@H](c3ccccc3)[C@H](c3ccccc3)N1[C@@H]2c1ccccc1OCCO | 4.47
3 | C[C@@]1([C@@H](NS(=O)(=O)c2cccc3cccnc23)c2ccc(-c3ccccc3)cc2)C[C@H]1C1CCCCC1 | -0.79
4 | C=C(C(=O)CC[C@@H](OC(=O)c1ccccc1-c1ccccc1C(=O)O)c1ccc(CO)o1)C(C)C | -0.535
5 | CCOC(=O)C1=CCC(c2cccn2C(=O)OC(C)(C)C)N(S(=O)(=O)c2ccc(C)cc2)C1 (stereo unspecified) | -0.0414
6 | O=C1N(Cc2ccccc2)c2ccccc2C[C@@]12N=C(c1ccc(OCCCO)cc1)O[C@H]2c1ccccc1 | 0.075
7 | Cc1ccc(S[C@]2(C(=O)NC3CC3)CC(=O)N(C3Cc4ccccc4C3)[C@@H]2c2ccc(CO)cc2I)cc1 | -0.256
8 | CCc1cccc(NC(=O)O[C@H]2[C@H](OC(=O)Nc3ccccc3-c3ccccc3)[C@H](OC(=O)Nc3ccccc3-c3ccccc3)[C@@H](OC)O[C@@H]2CO)c1 | 0.371
9 | CC(C)C[C@H]1NC(=O)CNC(=O)[C@@]23C(=O)N[C@@H](Cc4ccccc4)C2[C@H](C)[C@@]2(C)O[C@H]2C3/C=C/C/C=C\CNC1=O (stereo partly specified) | 0.662
10 | C=C(/C=C\CNS(=O)(=O)c1ccc(C)cc1)[C@H](O)[C@H]1CCCN1S(=O)(=O)c1ccccc1[N+](=O)[O-] | -0.208
11 | C[C@]1(C(=O)O)c2ccccc2C(=O)N(Cc2cc(C(F)(F)F)cc(C(F)(F)F)c2)[C@H]1c1ccc(CO)cc1 | -0.0892
12 | COC(=O)C(CC#Cc1ccc2c(c1)[C@]1(C(=O)N2)[C@H](c2ccc(OCCO)cc2)N2[C@H](c3ccccc3)[C@H](c3ccccc3)OC(=O)[C@H]2[C@@H]1C(N)=O)C(=O)OC | -0.359
13 | CN1C(=O)C2C=CC(C(O)c3ccc(I)cc3)N(N(c3ccccc3)c3ccccc3)C2C1=O (stereo unspecified) | -1.19
14 | COc1ccc([Si](C)(C)[C@@H]2[C@@H](CC(=O)N(CCO)Cc3ccccc3)O[C@]3(C(=O)N(Cc4cccc(I)c4)c4ccccc43)[C@H]2C)cc1 | 0.32
15 | COc1ccc([Si](C)(C)[C@H]2[C@H](CC(=O)N3CCC[C@H]3CO)O[C@@]3(C(=O)N(Cc4cccc(N5CCCCC5=O)c4)c4ccccc43)[C@@H]2C)cc1 | -0.438
16 | O=C1C2C=CC(C(O)C3CCCCC3)N(Nc3ccccc3F)C2C(=O)N1c1ccccc1 (stereo unspecified) | 2.15
17 | C=C(COC)/C(=C/C[C@@H](OC(C)=O)c1cccc(OCCO)c1)c1cnc2ccccc2c1 | 0.249
18 | COC(=O)C1=CC(c2ccc(CO)cc2)=CC(C2CC2)N(Cc2cc3c(cc2Br)OCO3)C=C1C(=O)OC (stereo unspecified) | -0.625

Row | Structure (SMILES) | z-score
19 | O=C/C=C/c1ccc(-c2ccccc2)cc1 | 1.04
20 | COc1ccc(C(O)C2C=CC3C(=O)N(C)C(=O)C3N2Nc2ccccc2)cc1 (stereo unspecified) | -0.423
21 | COCCOC(=O)N1C(=O)[C@@]2(c3cc(C#CCNC(N)=O)ccc31)[C@H](c1ccccc1OCCO)N1[C@H](c3ccccc3)[C@H](c3ccccc3)OC(=O)[C@H]1[C@@H]2C(=O)N1CCCCCCC1 | -0.418
22 | CC1C2C(CCCO)=CC(C3C(=O)N(C(N)=O)C(=O)C23)N1Cc1cccc(OC(F)(F)F)c1 (stereo unspecified) | -0.207
23 | CCCC=C(CCC)[C@@H](NC(=O)c1ccc(C(=O)OC)cc1)c1ccc(C(=O)OC)cc1 | -0.574
24 | COc1ccc(C#Cc2ccc3c(c2)[C@]2(C(=O)N3)[C@H](c3ccccc3OCCO)N3[C@H](c4ccccc4)[C@H](c4ccccc4)OC(=O)[C@H]3[C@@H]2C(=O)NC[C@H](O)c2ccccc2)cc1 | 0.138
25 | C=C(C(=O)CC[C@@H](OC(=O)c1ccccc1-c1ccccc1C(=O)O)c1cccc(OCCO)c1)C(C)C | -0.205
26 | C[C@]1(C(=O)NC2CC2)c2ccccc2C(=O)N(Cc2cc(F)cc(C(F)(F)F)c2)[C@H]1c1ccc(CO)cc1 | 0.0446
27 | C=C(COC)C(=O)CC[C@H](OC(C)=O)c1ccccc1OCCO | 1.2
28 | CCOC(=O)C[C@H]1[C@H](OC(=O)Cc2ccc3c(c2)OCO3)[C@@H](NC(=O)CC(C)C)c2cc(OCCCO)ccc2N1C(=O)c1ccc2ccccc2n1 | 0.806
29 | O=C1C[C@@](C(=O)NCC(F)(F)F)(c2ccc([N+](=O)[O-])cc2)[C@@H](c2ccc(CO)cc2I)N1CC12CC3CC(CC(C3)C1)C2 | 2.26
30 | COc1cc(CO)cc(I)c1O[C@H]1C=C(C(=O)NCCO)C[C@@H](N(CCN2CCOCC2)C(=O)C2CCCO2)[C@@H]1O (stereo partly specified) | 0.545
31 | O=C1C2C=CC(C(O)C(c3ccccc3)c3ccccc3)N(Nc3ccccc3F)C2C(=O)N1c1ccccc1 (stereo unspecified) | -0.799
32 | COC(=O)C[C@H]1O[C@]2(C(=O)N(C)c3ccccc32)[C@@H](C)[C@@H]1[Si](C)(C)c1ccccc1 | 0.252
33 | CC(C)(C)OC(=O)CC[C@]1(C(=O)N2CCOCC2)COC(c2ccc(OCCCO)cc2)=N1 | 0.359
34 | C=C(CC1([C@@H](NP(=O)(c2ccccc2)c2ccccc2)[C@H]2C[C@@H]2CCCC)CC1)c1cccc(OC)c1 | -0.254
35 | COc1ccc(C(=O)Nc2cccc(CN3C(=O)[C@]4(O[C@H](CC(=O)N(CCO)Cc5ccccc5)[C@@H]([Si](C)(C)c5ccc(OC)cc5)[C@@H]4C)c4ccccc43)c2)cc1 | 0.805
36 | CC[C@@H](O[Si](C#C[Si](C(C)C)(C(C)C)C(C)C)(C(C)C)C(C)C)c1cn([C@H](CO)Cc2ccccc2)nn1 | -0.116
